Measured values as given in paper PMC5700166.

biological target: GST-Hu-p50 (Homo sapiens, UniProt P19838 7-356); assay: protein-binding microarray (PBM); PBM: ~300 nM protein, 6 mM HEPES pH 7.8, 80 mM KCl, 0.5 mM EDTA, 0.5 mM EGTA, 6% glycerol, 35 ng/ul poly-dIdC, 1% milk, 1 h, room temperature; Ap Aiptasia and Nv Nematostella (sea anemones) / Co Capsaspora / Aq Amphimedon (sponge) / Dm Drosophila / Hu human; RHD is the Rel homology domain; high values mean tight binding; conditions: dsDNA, one strand shown
Sequence (P19838 7-356): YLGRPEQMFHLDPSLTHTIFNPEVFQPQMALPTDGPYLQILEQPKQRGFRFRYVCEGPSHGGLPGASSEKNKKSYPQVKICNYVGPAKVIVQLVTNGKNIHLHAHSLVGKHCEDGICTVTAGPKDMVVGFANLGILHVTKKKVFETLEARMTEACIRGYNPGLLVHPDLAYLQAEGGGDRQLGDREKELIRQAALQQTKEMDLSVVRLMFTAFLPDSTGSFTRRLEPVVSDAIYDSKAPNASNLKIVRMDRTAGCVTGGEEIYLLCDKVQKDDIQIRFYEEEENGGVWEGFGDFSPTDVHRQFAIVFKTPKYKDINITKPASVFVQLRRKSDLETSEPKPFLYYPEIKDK

Row | Sequence | binding signal [z-score]
1 | CCGATTAACATCAGGGGATTAAATGATGTTAATCGGGTCTTGATTCGCTTGACGCTGCTG | 4.87
2 | CCGATTAACATCAGGCGTTTCCCTGATGTTAATCGGGTCTTGATTCGCTTGACGCTGCTG | 1.83
3 | CCGATTAACATCAGGGGAACTCATGATGTTAATCGGGTCTTGATTCGCTTGACGCTGCTG | 4.82
4 | CCGATTAACATCACACCCCAACATGATGTTAATCGGGTCTTGATTCGCTTGACGCTGCTG | 1.05
5 | CCGATTAACATCAGTATTCCCCATGATGTTAATCGGGTCTTGATTCGCTTGACGCTGCTG | 5.14
6 | CCGATTAACATCAAGGAAATTCCTGATGTTAATCGGGTCTTGATTCGCTTGACGCTGCTG | 1.33
7 | CCGATTAACATCACCGTTCCGATTGATGTTAATCGGGTCTTGATTCGCTTGACGCTGCTG | 1.04
8 | CCGATTAACATCAATAATTTTCCTGATGTTAATCGGGTCTTGATTCGCTTGACGCTGCTG | 1.12
9 | CCGATTAACATCAGGAAATACCATGATGTTAATCGGGTCTTGATTCGCTTGACGCTGCTG | 1.08
10 | CCGATTAACATCAGGGGTAACACTGATGTTAATCGGGTCTTGATTCGCTTGACGCTGCTG | 1.68
11 | CCGATTAACATCAATTTTTGCCCTGATGTTAATCGGGTCTTGATTCGCTTGACGCTGCTG | 1.07
12 | CCGATTAACATCACATACCCCCCTGATGTTAATCGGGTCTTGATTCGCTTGACGCTGCTG | 3.68
13 | CCGATTAACATCAGGGAGAGCCCTGATGTTAATCGGGTCTTGATTCGCTTGACGCTGCTG | 2.37
14 | CCGATTAACATCACTCTTTCCCCTGATGTTAATCGGGTCTTGATTCGCTTGACGCTGCTG | 4.08
15 | CCGATTAACATCATGAAGACCCCTGATGTTAATCGGGTCTTGATTCGCTTGACGCTGCTG | 1.77
16 | CCGATTAACATCAGGGGAAAGCATGATGTTAATCGGGTCTTGATTCGCTTGACGCTGCTG | 4.81
17 | CCGATTAACATCAACGTTTTCCCTGATGTTAATCGGGTCTTGATTCGCTTGACGCTGCTG | 3.09
18 | CCGATTAACATCAGCATTTTCCCTGATGTTAATCGGGTCTTGATTCGCTTGACGCTGCTG | 3.25
19 | CCGATTAACATCAGGAAGGCCCCTGATGTTAATCGGGTCTTGATTCGCTTGACGCTGCTG | 2.59
20 | CCGATTAACATCACCGTTTAGGTTGATGTTAATCGGGTCTTGATTCGCTTGACGCTGCTG | 1.22
21 | CCGATTAACATCAGGAAAGTACCTGATGTTAATCGGGTCTTGATTCGCTTGACGCTGCTG | 5.16
22 | CCGATTAACATCACCCACCGATTTGATGTTAATCGGGTCTTGATTCGCTTGACGCTGCTG | 1.08
23 | CCGATTAACATCAAGGGAAAATATGATGTTAATCGGGTCTTGATTCGCTTGACGCTGCTG | 4.8
24 | CCGATTAACATCACGGAAATTTATGATGTTAATCGGGTCTTGATTCGCTTGACGCTGCTG | 1.44
25 | CCGATTAACATCACGGGATTTTCTGATGTTAATCGGGTCTTGATTCGCTTGACGCTGCTG | 4
